Only some compounds are listed: those with a hit (about 1.6% of all), similar ones and a draw of the others.
KCNQ2 pot – enhances the rat KCNQ2 potassium channel. CHO-K1 KCNQ2, FluxOR thallium flux fluorescence; hits give high values. B-score at 10 µM. O88943. actives 0.54% (n = 310,000). AID 2239;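 active means fluorescence ratio B-score at least 3 SD of library B-scores, with initial fluorescence B-score within 3 of them, cut at about 5.3 in these data; same plate scores as AID 2156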;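 further: B-score of peak minus minimum over baseline fluorescence ratio after K+ and Tl+ stimulus; positive B-score means potentiation of KCNQ2 with more thallium influx and brighter signal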
Target sequence (O88943 whole entry, looked up): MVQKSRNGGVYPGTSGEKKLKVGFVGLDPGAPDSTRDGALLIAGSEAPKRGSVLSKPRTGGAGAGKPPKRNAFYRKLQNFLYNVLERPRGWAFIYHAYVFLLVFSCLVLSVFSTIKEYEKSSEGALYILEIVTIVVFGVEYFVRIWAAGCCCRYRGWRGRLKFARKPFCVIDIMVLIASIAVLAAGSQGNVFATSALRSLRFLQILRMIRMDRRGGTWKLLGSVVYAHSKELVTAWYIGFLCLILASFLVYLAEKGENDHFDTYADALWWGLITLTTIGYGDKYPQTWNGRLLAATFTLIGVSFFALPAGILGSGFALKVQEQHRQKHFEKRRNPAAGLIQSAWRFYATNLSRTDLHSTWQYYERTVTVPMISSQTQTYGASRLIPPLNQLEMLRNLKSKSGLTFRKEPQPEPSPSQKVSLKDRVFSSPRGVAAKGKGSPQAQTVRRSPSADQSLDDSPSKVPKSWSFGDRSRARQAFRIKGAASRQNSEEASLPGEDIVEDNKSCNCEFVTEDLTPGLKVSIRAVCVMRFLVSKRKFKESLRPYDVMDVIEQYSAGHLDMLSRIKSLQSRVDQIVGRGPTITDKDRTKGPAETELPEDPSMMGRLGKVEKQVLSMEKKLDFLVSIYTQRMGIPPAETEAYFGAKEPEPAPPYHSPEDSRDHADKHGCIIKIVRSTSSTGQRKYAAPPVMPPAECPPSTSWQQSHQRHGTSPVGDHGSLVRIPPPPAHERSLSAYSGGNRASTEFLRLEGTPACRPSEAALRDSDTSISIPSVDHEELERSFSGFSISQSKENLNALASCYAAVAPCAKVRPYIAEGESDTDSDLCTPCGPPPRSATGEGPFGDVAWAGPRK
KCNQ2 block – inhibitors of rat KCNQ2 potassium channel; O88943; CHO-K1 KCNQ2, FluxOR thallium flux, 20 min; hits give low values; B-score at 10 µM; actives 1.1% (n = 310,000);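 active means fluorescence ratio B-score at most minus 3 library SDs, with starting brightness B-score within 2 library SDs, cut at about -5.5 in these data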
Numbers without * were called inactive; i = inactive; . = no result given.

SMILES	KCNQ2 pot	KCNQ2 block
CC(C)c1nc(SCC(=O)N2CCOCC2)c2c(=O)n(C)c(=O)n(C)c2n1	1.8	i
CCOC(=O)C1=NN(C(=O)c2ccc(OC)cc2)C(O)(c2ccc(Cl)cc2)C1 (stereo not drawn)	16*	i
COC(=O)c1cc(Cl)c(NC(=O)c2cc3ccccc3o2)cc1OC	1	i
Cc1cc(C)cc(NC(=O)C2CC3CCC2C3)c1 (stereo not drawn)	0.29	i
CCOC(=O)c1cc2c(c(CSc3nc4ccccc4c(=O)n3Cc3ccco3)c1)OCOC2	-5.6	-5.6*
Cc1ccc(C2NC(=S)NC3=C2C(=O)CC(C)(C)C3)cc1 (stereo not drawn)	0.18	i
Cc1ccc(NC(=O)c2cc(C)nc3ccccc23)cc1	0.37	i
Cc1ccc(C(=O)/C=C\C(=O)c2ccc(C)cc2)cc1	-5.7	-5.7*
O=[N+]([O-])c1ccccc1/C=C/CN1CCN(Cc2ccc3c(c2)OCO3)CC1	.	i
CCn1c(NC(C)=O)c(-c2ccccc2Cl)c(=O)c2ccccc21	.	i
O=S(=O)(Nc1cccc(-c2nc3cccnc3s2)c1)c1ccc2c(c1)CCCC2	.	i
O=C(/C=C/c1ccccc1)N1CCN(c2ccc([N+](=O)[O-])c(N3CCOCC3)c2)CC1	-6.4	-6.4*
COC(=O)Cn1c2ccc(OC)cc2c2nc3ccccc3nc21	-5.7	-5.7*
O=C(c1ccco1)N1CCN(C(=O)c2cnn(-c3ccc(Cl)cc3)c2C2CCNCC2)CC1	.	i
COc1ccc(F)cc1S(=O)(=O)NCC(=O)NCc1cc(=O)n(C)c(=O)n1C	.	i
Cc1cc(C)cc(NC(=O)C2(c3ccccc3)CC2(Cl)Cl)c1 (stereo not drawn)	-6.3	-6.3*
COc1ccc(CCNC(=O)c2ccccc2NS(=O)(=O)c2c(F)cccc2F)cc1	.	i
COc1ccc(S(=O)(=O)NNC(=O)C(=O)NNc2ccccn2)cc1	.	i
C=CCn1c(=O)c(C(=O)NCc2ccc(Cl)cc2)c(O)c2ccccc21	-6	-6*
Cc1cc2oc(=O)cc(CN(C)Cc3cccc(F)c3)c2cc1C	2	i
Cc1ccccc1Cn1nc(C)c(NC(=O)c2sc3ccccc3c2Cl)c1C	0.29	i
Cc1sc2ncn(CC(=O)NCC(=O)N3CCN(c4ccccc4F)CC3)c(=O)c2c1C	0.01	i
NC(=O)CSc1cn(Cc2ccccc2)c2ccccc12	.	i
Cc1ncc(CN2CCCC(C(=O)Nc3ccc(-c4cccc(F)c4)cc3)C2)n1C (stereo not drawn)	-5.7	-5.7*
CC1(C)Cc2c(C#N)c(N3CCCC3)nc(-c3ccco3)c2CO1	-9.1	-9.1*
SMILES	KCNQ2 pot	KCNQ2 block
CCn1c(SCC(=O)N(C)CC(=O)Nc2ccc(OC)cc2)nnc1-c1ccco1	.	i
O=C(COC(=O)c1cc(=O)[nH]c2ccccc12)Nc1ccc(Cl)cn1	0.75	i
COc1cccc(-c2noc(C3CCCN(S(=O)(=O)c4cccc(Cl)c4C)C3)n2)c1 (stereo not drawn)	-6	-6*
CCOC(=O)c1cc(CC)sc1NC(=O)COC(=O)c1cc[n+]([O-])cc1	.	i
CCOC(=O)c1cc2c(=O)n3ccccc3nc2n(Cc2ccco2)c1=NC(=O)c1cccnc1	-7.1	-7.1*
CCOC(=O)C1(CC)NC(c2ccc(OC)c(OC)c2)C2C(=O)N(c3cccc(C(C)=O)c3)C(=O)C21 (stereo not drawn)	.	i
CCN(CC)c1ccc(/C=N/N2CCN(Cc3ccc(C)cc3)CC2)c(O)c1	-6.2	-6.2*
O=C(NNS(=O)(=O)c1ccccc1)C1CC(c2cccnc2)=NO1 (stereo not drawn)	0.2	i
COc1cc(C(=O)OC(C)CN2C(C)CCCC2C)cc(OC)c1OC (stereo not drawn)	.	i
Clc1ccccc1OCc1nnc(-c2ccccc2Br)o1	.	i
O=C(CSc1nc(O)cc(=O)[nH]1)N1CCCc2ccccc21	0.47	i
O=C(CN1CCN(C(=O)c2c(F)cccc2F)CC1)Nc1ccccc1C(F)(F)F	0.01	i
Cc1ccc(C(C[N+](=O)[O-])n2nc(C)cc2C)cc1 (stereo not drawn)	-7.4	-7.4*
O=C(/C(=C/c1ccccc1)c1ccccc1)N1CCCCC1	0.3	i
O=C(Cc1coc2ccc3ccccc3c12)NCc1ccccc1	0.14	i
CCOc1cccc2cc(C(=O)NCc3ccccc3)c(=N)oc12	.	i
Cc1ccccc1NC(=O)CC1SC(=Nc2ccc(O)cc2)NC1=O (stereo not drawn)	0.93	i
CC(=O)Nc1c(-c2ccccc2)c2cc(Br)ccc2[nH]c1=O	0.72	i
Cc1cc(C)n(C(C)CNS(=O)(=O)c2ccc(Cl)cc2)n1 (stereo not drawn)	.	i
O=C(NC(=S)N1CCN(Cc2ccc3c(c2)OCO3)CC1)c1ccc(Cl)cc1	8.9*	i
COc1cccc(/C=N/Nc2ncnc3scc(-c4ccccc4)c23)c1OC	-6	-6*
O=C(N/N=C/c1ccccn1)c1cccc(S(=O)(=O)N2CCCC2)c1	.	i
CC(C)CNC(=S)N1CCN(C(c2ccccc2)c2ccccc2)CC1	-5.9	-5.9*
CC(SC1=Nc2ccccc2C2CC=NN12)C(=O)NC1(C#N)CCCCC1 (stereo not drawn)	-8.7	-8.7*
COc1ccc(-c2nc(CS(=O)(=O)CC(=O)NCc3ccccc3Br)c(C)o2)cc1	-7.8	-7.8*
SMILES	KCNQ2 pot	KCNQ2 block
CSc1c(CC(=O)Nc2ccccc2)n(C)c2ccccc12	.	i
O=S(=O)(c1ccc(F)cc1)c1nc(-c2ccccc2)oc1N1CCOCC1	.	i
COc1cccc([C@@H]2Oc3ccc(OC)cc3C(=O)[C@H]2OC(=O)N[C@H](C)C2CCCCC2)c1	-6.8	-6.8*
CCn1c(=O)c(C(=O)NCc2cccnc2)c(O)c2ccccc21	1.1	i
COc1ccc(Oc2cnc3ccccc3n2)cc1	-6	-6*
COc1cc(OC)cc(C(=O)NCCCCc2ccccc2)c1	-8.2	-8.2*
COc1ccc(CN(C)CC(O)COc2ccc(-c3ccccc3)cc2)cc1OC (stereo not drawn)	0.56	i
Cc1ccc(Sc2nc(C)c([N+](=O)[O-])c(C)c2C#N)cc1	.	i
O=C(/C=C/c1ccccc1)Nc1nnc(-c2ccco2)o1	.	i
O=C(CCN1Cc2ccccc2C1)c1ccc2c(c1)OCCO2	-5.9	-5.9*
O=C(Nc1ccccc1N1CCOCC1)c1cc2ccccc2o1	.	i
Cc1ccc2cc(C(c3nnnn3C3CCCC3)N3CCN(c4ccccc4)CC3)c(=O)[nH]c2c1 (stereo not drawn)	.	i
Cc1ccc(C)c(N2CCN(C(=O)COc3cc(=O)n(C)c4ccccc34)CC2)c1	.	i
COc1ccc(C(=O)Nn2c(C)nc3ccccc3c2=O)c(OC)c1	.	i
Cc1cc(C)c2[nH]c(O)c(N=NC3=NC(=O)CS3)c2c1	0.94	i
COCCn1c(SCC(=O)Nc2ncc(C)s2)nc2sc3c(c2c1=O)CCC3	0.28	i
COc1ccc(OC)c(CCNC(=O)Cn2sc3nc(C)cc(C)c3c2=O)c1	-9.3	-9.3*

Assay outcomes (PubChem BioAssay)
